# Laboratory results published in the supplement of paper PMC3334620.
# In all, about 33,000 sequences were measured (“E-score (-0.5 to 0.5)”: median about -0.0059, highest 2% from about 0.26 on). Shown is part of a subset that was picked to be rich in the highest values.
# Molecular target: T1, Cin5 (UniProt P40917)
# T1 sequence: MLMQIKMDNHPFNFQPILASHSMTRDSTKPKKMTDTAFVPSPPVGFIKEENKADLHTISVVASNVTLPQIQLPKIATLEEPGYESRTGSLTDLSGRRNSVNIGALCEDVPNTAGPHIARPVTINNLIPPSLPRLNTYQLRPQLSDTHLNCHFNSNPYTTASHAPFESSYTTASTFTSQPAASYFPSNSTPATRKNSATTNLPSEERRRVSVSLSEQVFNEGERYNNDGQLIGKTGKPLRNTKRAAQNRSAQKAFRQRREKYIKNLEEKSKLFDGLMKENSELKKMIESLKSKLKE
# Experiment: PBM E-score (8-mer binding enrichment) (E-score (-0.5 to 0.5)); higher = stronger / more preferred TF binding
# Details: protein concentration: 100 nM; construct: GST-full length
# Description: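 Universal 'all 10-mer' protein binding microarrays (Agilent AMADID 015681) probed with GST-tagged S. cerevisiae TFs (full-length or DBD) made by in vitro transcription/translation (PURExpress), about 100-200 nM. Bound TF was detected with fluorescent anti-GST. Each ungapped 8-mer (which stands for itself and its reverse complement) is scored by the PBM enrichment score (E-score), a modified Wilcoxon-Mann-Whitney statistic from -0.5 to +0.5, computed with the Universal PBM Analysis Suite. Scale: above 0.35 generally sequence-specific binding.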
row,Sequence,PBM E-score
1,ATCGATTA,0.248
2,ACTAATCT,0.128
3,CAGCGCAA,0.0372
4,ATGTTTTC,0.121
5,AATTATCC,0.133
6,GTTACAAA,0.184
7,ATTTGATC,0.0618
8,CCTGGGAG,-0.176
9,TATCGTAA,0.28
10,GGCCAGGA,-0.0739
11,CTTGCGTC,-2e-05
12,AATGTAAC,0.117
13,AACAAATT,0.274
14,ACTTAACA,0.0535
15,CTGTAAGC,0.0794
16,ACAACCAT,0.306
17,CAGTATCA,0.0369
18,CATTAACG,0.0883
19,ACCAATTA,0.266
20,AAAAGACT,-0.205
21,CTTATTAC,0.236
22,GCGTCAGC,-0.102
23,GACAGTCA,-0.165

row,Sequence,PBM E-score
1,ATTATCTC,0.306
2,TAACTAGA,0.306
3,AATTCTCA,0.0439
4,CTAGCTTA,0.256
5,AACCGAAC,-0.0782
6,ACTGCCCC,-0.125
7,CCCTAGAC,-0.112
8,AAACCTGT,0.0662
9,CAAAGAAA,0.0585
10,AGCCAAAA,0.0959
11,AGATATAG,0.149
12,AGAACTTC,-0.217
13,CAATACAA,0.308
14,ATCACGTC,0.186
15,AATATTTC,0.18
16,AAGTATAA,0.216
17,GAACTCCA,0.0209
18,GGGACACC,-0.238
19,CGTAGATA,0.0684
20,GCCCATCA,-0.115
21,ACCCCTCT,-0.17
22,TATGCTCA,0.132
23,ATTCCACC,0.15

row,Sequence,PBM E-score
1,TCACCAGA,-0.144
2,CAAGCGCA,0.323
3,ATAGTTTA,0.0429
4,CTAACCAA,0.0775
5,ATTGGGTC,0.13
6,CGCCGCAA,0.0347
7,AATAATCG,0.247
8,GAATTCTC,0.0994
9,CATTATCG,0.0028
10,AGCCCCAG,-0.0735
11,TATACTGA,0.274
12,AGTTACTC,0.0474
13,TCTAATAA,0.0206
14,ATTTATAC,0.253
15,GAAACTGA,-0.17
16,CAATATAC,0.181
17,ATTGTCTA,0.273
18,AACCAATA,0.214
19,GTAATTAC,0.175
20,ATTATTTG,0.206
21,AAATAGAC,0.143
22,CAGCAAAG,-0.0276
23,ACAATTTC,0.139

row,Sequence,PBM E-score
1,ATGATAGG,-0.0261
2,TAAAATAA,0.141
3,GAATACTA,0.267
4,ACAATACA,0.144
5,AGTATTAT,0.0851
6,AGCAGCCC,-0.142
7,ATTAACTG,0.237
8,GCCACATA,0.064
9,CAACAATA,0.155
10,AATACATG,0.195
11,GAAAGAAC,-0.0462
12,ATTAATAC,0.27
13,ATCGTAAT,0.385
14,AACATTAG,-0.0325
15,GGCTTACA,0.332
16,CGAGTAGA,-0.139
17,ACTAATTA,0.228
18,ATTAGGTG,0.131
19,TACCTTCA,-0.0369
20,TGTATAAA,0.114
21,TAATATAA,0.355
22,AGTATAAG,0.239
23,AACGTAAA,0.21

row,Sequence,PBM E-score
1,GCGGTGGA,0.0809
2,ATGTAAGA,0.274
3,CCTAACCC,-0.302
4,CGGCACCG,0.00123
5,GTATAAAC,0.26
6,TGGCCTAA,-0.0968
7,CGTAGTGC,-0.0666
8,GGACCAAC,-0.134
9,CCATTGAG,0.00119
10,CGGCTTAC,0.358
11,AAGAAGTG,0.015
12,AACAGCCG,-0.0368
13,GGCATCTA,-0.0103
14,CGAATTAC,0.0723
15,GGACCTAA,-0.0416
16,ATACTGTC,0.208
17,AACATAAT,0.346
18,CGGCCAAG,-0.069
19,CTAGTCAG,-0.0157
20,AATAAATT,0.19
21,CATGTAAA,-0.054
22,AATAAATA,0.293
